Structures are written as SMILES. The campaign covered roughly 13,000 compounds. About 3,200 (25%) showed an effect of 50% or more. The list shows a part of the results.

The assay has as its system P. falciparum stage V gametocytes. More on the design: BacTiter-Glo ATP luminescence viability of purified stage V gametocytes in 384-well plates, per cent inhibition versus DMSO. Particulars: 48 h, 5 µM; inhibitor.
Turning to `Cn1cncc1CCN(Cc1ccc(-c2ccc(C(F)(F)F)cc2)cc1)C(=O)Cn1c(SCc2cccc(F)c2F)cc(=O)c2ccccc21` [TCMDC-141451], the “% Inhibition” value came out at 112.4%.

Take `O=C(N[C@@H](Cc1ccccc1)C(=O)NC1CCCCCC1)c1ccc(O)c(-c2ccc(Cl)c(Cl)c2)c1` [TCMDC-140845]: the “% Inhibition” value was determined as 40.83%.

`Cc1ccc(CN2CCCN(Cc3cccc(C(=O)Nc4ccc(C(C)(C)C)cc4)c3)CC2)s1` [TCMDC-135991]: the “% Inhibition” value was -86.63%.

For `Cc1ccc(NCC(=O)Nc2ccc(F)c(Cl)c2)cc1S(=O)(=O)N1CCOCC1` [TCMDC-123553], the “% Inhibition” value is -4.453%.

With `COc1ccc(CCN(C)CCCOc2ccc(NC(=O)COc3cccc4sc5ccccc5c(=O)c34)cc2)cc1OC` [TCMDC-132117], the “% Inhibition” value is recorded as 17.11%.

Turning to `Cc1ccc(NC(=O)NC2CCN(CCCCCNC(=O)/C=C/c3ccc(Cl)c(Cl)c3)CC2)cc1C` [TCMDC-135708], the “% Inhibition” value is on record as -56.47%.

In the case of `Cc1cc(NC(=O)NCCN2CCC(NS(=O)(=O)c3ccccc3Cl)C2)c2ccccc2n1` (stereo not shown) [TCMDC-136142], the “% Inhibition” value was found to be -23.32%.

For `Cc1ccccc1Oc1ccc(Nc2ccnc(Nc3cccc(C(N)=O)c3)n2)cc1C(F)(F)F` [TCMDC-138601], the “% Inhibition” value came out at 1.674%.

With `Cc1cccc2nc(-c3ccc(-c4ccc(CNCCCN5CCCC5=O)cc4)cc3)[nH]c12.O=C(O)C(F)(F)F` [TCMDC-132763], the “% Inhibition” value is 3.748%.

Take `CC(=O)Nc1ccc(OCCN(CC(C)C)c2ccc(C#N)c(C(F)(F)F)c2)c(Cl)c1` [TCMDC-137002]: the “% Inhibition” value is 29.5%.

Turning to `O=C(NC1CCN(c2ncc(C(F)(F)F)cc2Cl)CC1)c1cccs1` [TCMDC-133802], the “% Inhibition” value is listed as 15.64%.

Regarding `O=C(NCCCCN1CCC(c2ccc3c(c2OC(=O)c2ccc(NC(=O)c4ccc(Cl)cc4)cc2)CCCC3)CC1)c1ccc(NC(=O)c2ccc(Cl)cc2)cc1` [TCMDC-138644], the “% Inhibition” value is given as 102.3%.

`Cc1cc(OCC2CCN(c3ccc(C(=O)NC4CC4)cn3)CC2)ccc1F` [TCMDC-134031]: the “% Inhibition” value is recorded as 14.38%.

With `CC(C)c1ccc(CN2CCC(CNC(=O)c3cc(-c4cccc(C(F)(F)F)c4)cs3)C2)cc1` (stereo not drawn) [TCMDC-134435], the “% Inhibition” value was found to be 101.9%.

For `Cc1onc(-c2ccccc2)c1-c1nc(NCCC(c2ccccc2)c2ccccc2)no1` [TCMDC-134203], the “% Inhibition” value was 3.551%.

`Cn1c(/C=C/C(=O)NC2CCC(CCN3CCc4ccc(C#N)cc4CC3)CC2)cc2ccccc21` (stereo not drawn) [TCMDC-139683]: the “% Inhibition” value is -68.7%.

Regarding `O=C(OCC1CCN(Cc2ccccc2)C1)c1ccc(Cl)cc1` (stereo not shown) [TCMDC-138995], the “% Inhibition” value is given as -9.252%.

As to `Cc1[nH]c(C)c(-c2ccc(Oc3ccc(Cl)cc3)cc2)c(=O)c1Cl` [TCMDC-137418], the “% Inhibition” value was 32.25%.

As for `CCOc1cc(C(=O)NCc2cc(Cl)cc(Cl)c2)ccc1-c1nc2ccc(Cl)cc2[nH]1` [TCMDC-140904], the “% Inhibition” value was -8.665%.

As for `CC(C)c1ccc(CN2CCC(NC(=O)c3ccc(-c4ccccc4F)s3)CC2)cc1` [TCMDC-134345], the “% Inhibition” value came out at -26.31%.

On to `CC1(C)N=C(N)N=C(N)C1c1ccc(Cl)c(Cl)c1` (stereo not shown) [TCMDC-137491], for which the “% Inhibition” value came to -1.127%.

Turning to `COc1cc(N)c(Cl)cc1C(=O)NCC1CCN(c2nc(C)cc(C)n2)CC1` [TCMDC-124850], the “% Inhibition” value is 17.19%.

Turning to `O=C(NC1CC1)c1cnc(N2CCC(OCc3ccccc3)CC2)c(Cl)c1` [TCMDC-134610], the “% Inhibition” value is 14.6%.

As to `Fc1ccc2nc(-c3ccc(-c4ccc(CNCc5ccccc5)cc4)cc3)[nH]c2c1` [TCMDC-132706], the “% Inhibition” value is reported as -8.739%.

For the molecule `COc1cc(NC(=O)C(c2ccc(Cl)cc2)C(C)C)cc(OC)c1OC` (stereo not drawn) [TCMDC-125118], the “% Inhibition” value was determined as 82.24%.

In the case of `CC(=O)NCCNc1nccc(N2CCc3ncnc(Nc4ccc(OCc5cccc(F)c5)c(Cl)c4)c3C2)n1` [TCMDC-135392], the “% Inhibition” value is listed as 4.041%.

For the molecule `CC(O)C1CCCCN1C(=O)c1cccc(-c2cccc(-c3nc4cc(F)ccc4[nH]3)c2)c1` (stereo not shown) [TCMDC-132339], the “% Inhibition” value is on record as 25.33%.

As for `COc1ccc2ncc(F)c([C@@H](O)CN3CCC(NCc4cc5c(cn4)OCS5)CC3)c2c1` [TCMDC-135862], the “% Inhibition” value stood at 14.45%.

For the molecule `O=C(Cc1cccs1)NCC(c1ccccc1Cl)c1c[nH]c2ccccc12` (stereo not shown) [TCMDC-125062], the “% Inhibition” value amounted to 59.09%.

Take `N#Cc1cccc(C(O)CN(Cc2ccccc2)Cc2ccccc2)c1` (stereo not shown) [TCMDC-131250]: the “% Inhibition” value is listed as 62.4%.

For `COc1cc2nccc(Nc3ccc(Oc4ccccc4)cc3)c2cc1OC.Cl` [TCMDC-131917], the “% Inhibition” value is -23.95%.

In the case of `CCN(Cc1cccc2ccccc12)c1ccc2nc(N)nc(N)c2c1` [TCMDC-137765], the “% Inhibition” value is given as -46.6%.

Consider `CN(C)CCCn1cncc1-c1ccc2ncnc(Nc3ccc4c(cnn4Cc4ccccc4)c3)c2c1` [TCMDC-138087], for which the “% Inhibition” value is given as -19.79%.

Turning to `N#Cc1ccc(-c2nc3c(N4CCCC4)cccc3n2CCNCc2ccccc2)cc1` [TCMDC-133433], the “% Inhibition” value is listed as 30.7%.

For `COc1ccccc1CCNc1nc(C)cc(NCCC(=O)Nc2ccccc2)n1` [TCMDC-134800], the “% Inhibition” value came out at 76.83%.

Consider `O=C(NCC1CC1)C1CCN(C(c2ccccc2)c2nc3ccccc3s2)CC1` (stereo not drawn) [TCMDC-135523], for which the “% Inhibition” value is -36.83%.

For the molecule `CC(=O)Nc1ccc(C(=O)Nc2cccc(-c3cccc(-c4nc5ccc(F)cc5[nH]4)c3)c2)cn1` [TCMDC-136824], the “% Inhibition” value is reported as -57.69%.

For the molecule `O=C(Nc1ccc(C(F)(F)F)cc1)c1ccc(S(=O)(=O)NC2CCN(CC3CCCCC3)CC2)cc1` [TCMDC-133676], the “% Inhibition” value is recorded as -72.67%.

For the molecule `NS(=O)(=O)c1cccc(-c2ccc3ncc(N4CCOCC4)nc3c2)c1` [TCMDC-134052], the “% Inhibition” value is 73.87%.

`CN1CCCN(c2ccnc3cc4c(cc23)N(C(=O)c2ccc(C(F)(F)F)cc2)CC4)CC1` [TCMDC-140243]: the “% Inhibition” value worked out at 67.52%.

With `O=c1cc(NCCCNC2CCCc3c2ccc2ccccc32)[nH]c2ccccc12` (stereo not shown) [TCMDC-139366], the “% Inhibition” value is recorded as 0.6782%.

Turning to `CCOC(=O)NCC(=O)Nc1cccc(-c2cccc(-c3nc4ccc(C(F)(F)F)cc4[nH]3)c2)c1` [TCMDC-137047], the “% Inhibition” value is listed as -10.81%.

`Cc1cc(NN=Cc2ccccc2F)c2cc(C(F)(F)F)ccc2n1` [TCMDC-142027]: the “% Inhibition” value is given as -61.45%.

On to `CC(=O)N/N=C/[C@H](CCc1ccccc1)NC(=O)[C@H](CC(C)C)NC(=O)c1ccc(F)cc1` [TCMDC-135965], for which the “% Inhibition” value is listed as 1.649%.

Consider `COc1ccccc1CCNc1nc(C)cc(N[C@@H](Cc2ccccc2)C(=O)Nc2ccccc2)n1` [TCMDC-134804], for which the “% Inhibition” value was 36.98%.

Turning to `COc1cc(F)c2ncc(Cl)c(C(O)CN3CCC(NC(=O)c4ccc5c(c4)NC(=O)CS5)CC3)c2c1` (stereo not shown) [TCMDC-135908], the “% Inhibition” value was -70.28%.

For `CCOC(=O)c1c(C)noc1Nc1ccc(OC)cc1` [TCMDC-131521], the “% Inhibition” value is listed as -6.953%.

On to `O=C(NC1CCC(N2CCC(c3ccccc3C(F)(F)F)CC2)CC1)c1cc2ccccc2[nH]1` (stereo not shown) [TCMDC-132895], for which the “% Inhibition” value was determined as -39.86%.

With `O=C(Nc1ccc(Cn2ncc(N3CCCNCC3)c(Cl)c2=O)cc1)Nc1cccc(C(F)(F)F)c1` [TCMDC-141925], the “% Inhibition” value turned out to be -42.22%.

As for `CCCCn1c(C)c(C(=O)OCC)c2cc(OC(C)=O)c(Br)cc21` [TCMDC-125582], the “% Inhibition” value is recorded as -26.36%.

`CN1CCN(CC(=O)Nc2cccc(-c3ccc(-c4nc5ccc(C(F)(F)F)cc5[nH]4)cc3)c2)CC1` [TCMDC-136984]: the “% Inhibition” value is reported as -3.609%.

As for `CC[C@H]1CN2CC[C@H]1C[C@H]2[C@H](O)c1cc(-c2ccc(SC)cc2)nc2ccc(OC)cc12` [TCMDC-141196], the “% Inhibition” value was 82.69%.

On to `CCCCc1cc(N2CCC(NC(C)=O)C2)nc(Nc2ccc(C)cc2)n1` (stereo not drawn) [TCMDC-134020], for which the “% Inhibition” value is 11.89%.

Consider `Cc1nccc2c(NC(=O)N[C@@H]3CCN(c4ncc(C(F)(F)F)cc4Br)C3)cccc12` [TCMDC-141942], for which the “% Inhibition” value is 13.41%.

Take `NC(N)=Nc1nc(-c2cccc(NC(=O)CCCCCCCON3C(N)=NC(N)=NC34CCCCC4)c2)cs1` [TCMDC-140420]: the “% Inhibition” value is reported as -29.14%.

As for `CCNC(=O)N1CCN(c2nc(-c3ccccc3)nc(COC)c2Cc2ccc(C)cc2)CC1` [TCMDC-124783], the “% Inhibition” value was 37.5%.

For `O=S(=O)(c1ccc(OC(F)(F)F)cc1)C1CC2CCC(C1)N2S(=O)(=O)c1ccc(Cl)c(C(F)(F)F)c1` (stereo not shown) [TCMDC-134267], the “% Inhibition” value is listed as 71.42%.

For `CCCc1ccccc1OCC(O)CN(C1CCCC1)C1CCCC1` (stereo not shown) [TCMDC-131423], the “% Inhibition” value is given as -5.815%.

Turning to `Cc1cc(C)c(O)c(-c2cc(C(=O)Nc3ccc(S(=O)(=O)N4CC(C)OC(C)C4)cc3)[nH]n2)c1` (stereo not shown) [TCMDC-125184], the “% Inhibition” value is -32.33%.

As to `Cc1cccc2[nH]c(-c3cccc(-c4cccc(NC(=O)c5ccc(=O)[nH]n5)c4)c3)nc12` [TCMDC-137033], the “% Inhibition” value was -59.71%.

Take `COc1cc2c(cc1CCNCCCCNCCc1cc3c(cc1OC)CCCC3)CCCC2` [TCMDC-137319]: the “% Inhibition” value is on record as 108.4%.

In the case of `Cc1cc(N[C@@H](Cc2ccccc2)C(=O)NCCOc2ccccc2)nc(NCCc2ccc(F)cc2)n1` [TCMDC-134789], the “% Inhibition” value amounted to 64.78%.

Turning to `CC1(C)N=C(N)N=C(N)N1OCCCc1cccc(C(F)(F)F)c1` [TCMDC-131651], the “% Inhibition” value was -2.569%.

Consider `O=C(/C=C/c1ccc(Cl)c(Cl)c1)NCCCCCN1CCC(NC(=O)Nc2cc(F)cc(F)c2)CC1` [TCMDC-135715], for which the “% Inhibition” value is listed as -53.24%.

Consider `FC(F)(F)c1ccc2[nH]c(-c3ccc(-c4ccc(CN5CCN(c6cnccn6)CC5)cc4)cc3)nc2c1.O=C(O)C(F)(F)F` [TCMDC-132678], for which the “% Inhibition” value is -10.34%.

On to `O=C(CSc1nc(-c2ccccc2Cl)ns1)Nc1cccc(Cl)c1` [TCMDC-124548], for which the “% Inhibition” value is 67.64%.

Regarding `CN1CCN(c2nsc3ccc(-c4ccc(NC(=O)Nc5ccccc5)cc4)cc23)CC1` [TCMDC-133437], the “% Inhibition” value worked out at 50.88%.

Regarding `Cc1noc(C)c1-c1ccc2c(Nc3ccc(Cl)cc3)c(C(N)=O)cnc2c1.Cl` [TCMDC-136010], the “% Inhibition” value stood at 9.933%.

Consider `Cc1ccc(F)cc1S(=O)(=O)N1CCCCC(c2ccc(C(F)(F)F)cc2)=N1` [TCMDC-134531], for which the “% Inhibition” value was -12.63%.

In the case of `CCC(C)NC(=O)Nc1cccc(-c2cccc(-c3nc4c(C)cccc4[nH]3)c2)c1` (stereo not shown) [TCMDC-133239], the “% Inhibition” value turned out to be 36.1%.

Take `O=C(c1ccc(F)c2ccccc12)N1CCc2cc3nccc(N4CCN5CCC[C@H]5C4)c3cc21` [TCMDC-140043]: the “% Inhibition” value was 23.61%.

Take `O=S(=O)(c1cc2ccccc2s1)N(CCC(O)(C(F)(F)F)C(F)(F)F)Cc1cccc(O)c1` [TCMDC-133477]: the “% Inhibition” value amounted to 95.75%.

As to `CC(CC1CCCCC1)NCc1ccccc1OCCC(=O)N1CCCC1C(N)=O` (stereo not drawn) [TCMDC-140917], the “% Inhibition” value came to -9.137%.

The record behind these values is publication PMC4552634, “A New Set of Chemical Starting Points with Plasmodium falciparum Transmission-Blocking Potential for Antimalarial Drug Discovery” (PLoS ONE, 2015).
